# This is a sample that favours compounds with a hit; in the whole collection about 3% have one here.
# TRPM1 prom inh = inhibitors of MITF-dependent TRPM1 promoter reporter, primary screen, cell-based, SK-MEL-5, single point, luciferase; 0.83% of 330,000 active; AID 488899, 2010; inhibition, % at 12.5 µM; SK-MEL-5 TRPM1 promoter luciferase, 24 h;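 active = mean inhibition across replicates of 60% or more, whatever share of single replicates reaches that level; inconclusive = some that reach 60%, reason not given; inactive = mean inhibition across replicates below 60%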
# TWEAK-Fn14 inh = inhibitors of TWEAK-Fn14 signaling, primary screen, luciferase reporter cells, uHTS; AID 1159606, 2016; TWEAK-stimulated Fn14 reporter cells, luciferase luminescence, 8 h; 2% of 360,000 active; inhibition, % at 10 µM; in the data active = inhibition above about 50%
# LMP1 NFkB inh = EBV LMP1-driven NF-kappaB luciferase reporter inhibitors, primary screen, cell-based, luminescence, single point | inhibition, % at 12.5 µM | 0.69% of 350,000 active | LMP1-induced NF-kappaB luciferase reporter cells | AID 504558, 2011; in the data active = inhibition above about 41%; inconclusive = no clear call, values can overlap the other calls;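 note: 0% = neutral control wells and 100% = reference inhibitor control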
# LGR2 antag = inhibitors of bursicon-induced LGR2 CRE-luciferase signal, primary screen, cell-based, HEK293, CRE-luciferase reporter, bursicon stimulation; inhibition, % at 9.99 µM; AID 720647, 2013; 0.35% of 380,000 active; bursicon-stimulated, 4 h; Drosophila bursicon receptor LGR2 (rickets);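 active = drop in luminescence signal, shown as inhibition above about 50% in the replicate tests, limit read from the data, passing the limit was not always enough; inconclusive = probably only some replicates passing the limit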;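 note: agonist challenge used bursicon conditioned medium at about half maximal strength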
# TROY signal inh = inhibitors of TROY-driven NF-kB signaling, primary screen, Q293 LMP1-TROYcd cells, NF-kB luciferase, uHTS | inhibition, % at 10 µM | Q293 LMP1-TROYcd NF-kB luciferase reporter, 4 h | 0.98% of 360,000 active;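 active = compounds whose plate-normalised and pattern-corrected inhibition of the luciferase reporter signal at the single screening dose is 50% or more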
# MITF TRPM1 HTS = activators of MITF-driven TRPM1 promoter reporter, primary screen, cell-based, SK-MEL-5, luciferase, single point. activation, % at 12.5 µM. 0.75% of 300,000 active. SK-MEL-5 TRPM1-promoter luciferase, 24 h; % of positive control, neutral wells = 0;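 active = mean activation of at least 80% with every replicate also reaching 80%; inconclusive = mean reaches 80% but some replicate falls short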;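 note: 0% = neutral control wells and 100% = parthenolide positive control wells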
# * hit, by the source's call; ? = inconclusive; . = no result given.
SMILES,TRPM1 prom inh,TWEAK-Fn14 inh,LMP1 NFkB inh,LGR2 antag,TROY signal inh,MITF TRPM1 HTS
C[C@H](CO)N1C[C@H](C)[C@@H](CN(C)Cc2ccc(C(F)(F)F)cc2)OCCCC[C@H](C)Oc2ccc(NS(=O)(=O)c3ccc(Cl)cc3)cc2C1=O,.,.,.,28.7,.,.
NC(=O)c1ccccc1N/C=C/C(=O)c1cccs1,-30.3,9.3,53.0*,.,-50.8,35.1
Cc1ccc(N(C)/N=C/c2ccc(Cl)cc2Cl)nn1,-150.4,-71.6,.,-8.1,-27.2,98.8*
CCC(=O)Nc1ccc2c(c1)C(=O)N(C)[C@H]1CC[C@H](CC(=O)Nc3ccc(OC)cc3)O[C@@H]1CO2,.,.,.,1.7,.,.
C[C@@H]1CN([C@H](C)CO)S(=O)(=O)c2ccc(/C=C/c3ccccc3)cc2O[C@H]1CN(C)C(=O)NC1CCCCC1,.,.,.,37.4,.,.
CC1CCc2nc(NC(=O)CSc3nc4ccccc4o3)sc2C1 (stereo unspecified),-1.0,93.0*,5.3,.,86.1*,2.0
C[C@@H]1CN([C@H](C)CO)S(=O)(=O)c2ccc(C#CC3(O)CCCC3)cc2O[C@H]1CN(C)C(=O)Cc1cccnc1,.,.,.,2.7,.,.
CN(C)CCOc1ccc2c(c1)C(=O)C(=Cc1ncc([N+](=O)[O-])n1C)C2,.,-0.1,24.8,99.6*,17.5,.
O=C(Nc1ccccn1)c1ccc(C(=O)c2ccccc2)cc1,-85.6,14.7,-42.3,-62.4,-37.4,80.0
Cc1ccccc1NC1=NC(=S)N(c2ccccc2)C12CCCCC2,13.8,10.4,-0.6,.,61.8*,-15.9
Cc1ccc2nc(-c3ccc(SCC(=O)Nc4ccc5c(c4)OCCO5)nc3)[nH]c2c1,-83.1,15.9,-30.9,-17.3,-47.4,?
Cc1nn(-c2ccccc2)c(Cl)c1/C=N/NC(=O)c1ccn[nH]1,-57.8,50.2*,.,-44.6,-16.2,61.2
COc1ccc(C#Cc2ccc3c(c2)O[C@H](CN(C)C(=O)c2ccccn2)[C@@H](C)CN([C@@H](C)CO)S3(=O)=O)cc1,.,.,.,18.4,.,.
O=C(COC(=O)Cc1ccccc1F)Nc1ccc(SC(F)F)cc1,1.0,-42.6,5.5,-11.3,-63.9,-1.4
C=C1CCC[C@]2(C)C[C@H]3OC(=O)C(CNC(CC)CO)[C@H]3CC12 (stereo partly specified),28.9,57.2*,17.7,4.5,3.5,-26.0
N#C[C@@H]1[C@H](c2ccc(C#Cc3cccc(F)c3)cc2)[C@@H](CO)N1C(=O)C1CCC1,.,.,.,71.8*,.,.
Cc1ccn2cc(-c3cccc(NC(=O)c4ccccc4)c3)nc2c1,-91.2,-51.4,-33.5,-48.3,-34.2,105.0*
CCN(CC)C(=O)c1cc2sc3ccccc3c2s1,-93.8,-56.0,-29.0,.,-40.9,97.8*
COc1ccc(-c2csc(NC(=O)C3=COCCO3)n2)cc1OC,-70.3,-47.0,-8.1,-78.9,-35.3,73.6
COc1ccc(Nc2ccnc3ccccc23)cc1,-2.6,45.0,15.0,.,12.2,5.0
Cc1ccc(NC(=O)CSc2ccccc2NC(=O)c2ccccc2Cl)cc1Cl,-2.4,72.9*,-12.6,-4.3,17.3,2.2
OCCCNc1ncnc2sc3c(c12)CCN(Cc1ccccc1)C3,-1.8,69.3*,-3.6,0.2,35.8,1.8
CN1CCCCN2[C@H](CO)[C@@H](c3ccc(-c4ccc(F)cc4)cc3)[C@@H]2C1,.,.,.,-5.4,.,.
O=C(Nc1ccc(F)c(F)c1)c1ccc2c(c1)OCO2,-82.8,-17.8,-37.8,.,-45.2,84.7*
C[C@H]1C[C@H]2[C@@H]3CCC4=CC(=O)C=C[C@]4(C)[C@@]3(F)[C@@H](O)C[C@]2(C)[C@@]1(O)C(=O)CO,-22.4,-17.4,45.5*,14.0,27.4,23.3
SMILES,TRPM1 prom inh,TWEAK-Fn14 inh,LMP1 NFkB inh,LGR2 antag,TROY signal inh,MITF TRPM1 HTS
C[C@@H]1CN([C@H](C)CO)S(=O)(=O)c2ccc(C#CC3CCCC3)cc2O[C@@H]1CN(C)C(=O)c1cccc(F)c1,.,.,.,4.1,.,.
Cn1ccc2c(-c3ccc(F)cc3F)cc3c(c21)C1CCC3C1 (stereo unspecified),.,-14.8,.,-5.9,1.2,.
O=C(C[C@H]1CC[C@@H](NC(=O)C2CC2)[C@H](CO)O1)NCc1ccccc1Cl,.,.,.,9.7,.,.
CN(CCc1ccccc1)C(=O)c1ccc(NC(=O)Cc2ccc(NC(=O)C3CCCN(C(=O)CCc4ccccc4)C3)cc2)cc1 (stereo unspecified),52.9,58.3*,30.3,3.3,22.5,-54.4
CCCNC(=O)N1[C@@H]2CN(C(=O)c3ccccc3)c3ccccc3[C@@H]2[C@@H]1CO,.,.,.,-4.6,.,.
C[C@H](NC(=O)C[C@H]1C[C@H]2c3cc(NC(=O)NC4CCCCC4)ccc3O[C@H]2[C@H](CO)O1)c1ccccc1,.,.,.,3.9,.,.
CCN(CC(=O)NCc1ccc(Cl)cc1)C(=O)CN1C(=O)NC(CC)(c2ccccc2)C1=O (stereo unspecified),14.2,90.7*,-0.9,6.5,-10.2,-11.9
Cc1ccc(-n2ccc(=O)c(C(=O)Nc3ccc(S(=O)(=O)N4CCOCC4)cc3)n2)cc1,-7.3,-10.3,44.9*,-14.8,4.3,9.3
CC(C)NC(=O)N1[C@@H]2CNC[C@H]1C2c1ccc(-c2ccc(C#N)cc2)cc1 (stereo partly specified),.,.,.,17.3,.,.
COCCn1c(SCCN2CCOCC2)nc2c1c(=O)[nH]c(=O)n2C,-0.5,4.8,76.5*,-3.9,7.8,4.2
Cc1ccc2nc(C)cc(N/N=C/c3cccc(O)c3)c2c1,-19.8,0.1,-6.5,-1.1,11.1,.
O=C(Nc1ccccc1)N1CCC(c2ccccc2)C1 (stereo unspecified),-99.2,-0.5,-7.2,.,-24.9,105.5*
O=C(c1cccs1)N1CCN=C1SCc1ccc(F)cc1,-13.8,7.3,-0.1,-4.2,72.6*,9.4
O=C(O)c1ccccc1C(=O)OCc1ccccc1,-7.7,-5.0,-2.2,-23.2,-10.9,11.0
COc1cc(NC(=O)c2cccc3c(-c4cnn(C)c4)coc23)cc(OC)c1OC,.,43.6,.,72.5*,16.2,.
COc1ccc(OCc2cc(C(=O)NC(C)c3cnn(C)c3)no2)c(Cl)c1 (stereo unspecified),-77.9,-21.0,-6.7,-73.4,-49.4,81.4*
C=C1C(=O)c2sccc2C(c2ccc(OC)c(OC)c2)C1COC(C)=O (stereo unspecified),98.4*,100.1*,79.2*,106.2*,69.3*,-98.1
Cc1c(C(=O)Nc2ccc3c(c2)OCCO3)sc2nc(-c3ccccc3)cn12,37.1,85.3*,1.1,32.7,67.1*,-35.6
CC(=O)Nc1cccc(C(=O)/C=C/c2ccc(F)cc2)c1,-6.9,71.5*,0.1,7.4,-19.4,4.1
CCCNC(=O)C[C@@H]1C[C@@H]2c3cc(NS(C)(=O)=O)ccc3O[C@@H]2[C@@H](CO)O1,.,.,.,10.7,.,.
COc1ccc(CNc2ccc(N3CCOCC3)cc2)cc1,-22.2,-7.5,-3.1,1.0,12.7,.
